In all, about 68,000 sequences were measured (“fluorescence intensity (a.u.)”: median about 9,100, highest 2% from about 16,000 on). The entries come from a sample that favours the highest values as a whole.

Chain of OsWRKY34 (Q0JBA9 entry or part of it): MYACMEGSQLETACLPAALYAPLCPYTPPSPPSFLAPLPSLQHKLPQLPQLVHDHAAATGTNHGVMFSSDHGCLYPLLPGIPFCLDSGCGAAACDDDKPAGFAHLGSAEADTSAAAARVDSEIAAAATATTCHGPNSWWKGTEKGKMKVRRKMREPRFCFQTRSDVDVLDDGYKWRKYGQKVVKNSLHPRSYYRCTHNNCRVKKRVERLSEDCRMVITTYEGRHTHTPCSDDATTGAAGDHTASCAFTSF

This assay addresses OsWRKY34 (Oryza sativa, UniProt Q0JBA9 1-250). Kind of assay: protein-binding microarray (RPBM); PBS, 2% BSA, 51.3 ng/ul salmon testes DNA, 50 uM zinc acetate, 200 nM TF, 25 C, 1 h; high values mean tight binding. As to conditions: protein: recombinant; tags: N-terminal polyhistidine and DsRed monomer fusion (pET32a); label: CyDye5-dUTP incorporated in the synthesized complementary strand; 3' TTTTT single-stranded linker to array surface; dsDNA, one strand shown. In outline:
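For the binding signal, per-feature fluorescence intensity was read in arbitrary units on an Axon 4000B scanner. Before scanning, a 2% BSA-blocked custom Agilent array made double-stranded with Cy5-dUTP was washed after 1 h at 25 °C with 200 nM protein and 50 µM zinc acetate. The proteins were Ni–NTA-purified transcription factors with N-terminal polyhistidine and DsRed fusions, expressed in E. coli BL21-CodonPlus.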
Turning to “TTTTGTTCGCTACTATAGGCCCACACGTCTGTGCCCATGGCGGAGTCACCTAGTGCAG”, the binding signal is 8660 fluorescence intensity (a.u.). The value for “CGCCGCCGCCCTCACCCTCGCCGCCGCGCATCCCGCGGTCCGGAGTCACCTAGTGCAG” was 8120 fluorescence intensity (a.u.); that for “GGGTTCACCACCAAACTCGCCACCTATAAACGCTCCTCGCCGGAGTCACCTAGTGCAG” was 9030 fluorescence intensity (a.u.); that for “TTTTCAATTTTCTGGTTGAGTAGGGGTTCGGAATTTTCTTCGGAGTCACCTAGTGCAG” was 10600 fluorescence intensity (a.u.). With “TCCTTCTGTCACCATTCGATTCCCAAACTCTCGCCGCCGCCGGAGTCACCTAGTGCAG”, the binding signal is 9140 fluorescence intensity (a.u.). For “ATCATTTGTCTCGCGACGAAAACTTGCGTTGACCACCCACCGGAGTCACCTAGTGCAG”, the binding signal is 17500 fluorescence intensity (a.u.). As to “TGTCACATTTTTCGTCGTCTCCATCTTCATCTTCTTGTCGCGGAGTCACCTAGTGCAG”, the binding signal was 11200 fluorescence intensity (a.u.). As for “GGCTCGCGGAGGGCGGGGCTGGGATGGTGGCGGATGGGAGCGGAGTCACCTAGTGCAG”, the binding signal is 10800 fluorescence intensity (a.u.). As for “CCTCGGCTCCCATCCACTACCGTTTGCTACTCCGGCGCCGCGGAGTCACCTAGTGCAG”, the binding signal was 10600 fluorescence intensity (a.u.). For the sequence “AACTCAGTCTCAGCTCACATGATGCATCATCAGCCATGGCCGGAGTCACCTAGTGCAG”, the binding signal is 8200 fluorescence intensity (a.u.). As for “CTTTTTTTTAATGTATTGATGCTTCTTTTCTAGTTTGTACCGGAGTCACCTAGTGCAG”, the binding signal was 9060 fluorescence intensity (a.u.). The value for “TGTGTGTGTATATATATGTAGCCTGTTCGCACATCATCTTCGGAGTCACCTAGTGCAG” was 13600 fluorescence intensity (a.u.).

Consider “ATATACTACCTCCATATTTTAATGTATGACGCCGTTGACTCGGAGTCACCTAGTGCAG”, for which the binding signal is 8860 fluorescence intensity (a.u.). Turning to “CTATCGCCACCTTTTGCCTTGATTTCTCCTTATTGCTAAACGGAGTCACCTAGTGCAG”, the binding signal is 14600 fluorescence intensity (a.u.). On to “CTTGGGTTGGGCGGGAACTTGGGGAGGAATTATGGACTATCGGAGTCACCTAGTGCAG”, for which the binding signal is 16800 fluorescence intensity (a.u.). On to “CCCTCCGTTTCAAAATGTTTGATACCGTTGACTTTTTAGCCGGAGTCACCTAGTGCAG”, for which the binding signal was 21200 fluorescence intensity (a.u.).

Turning to “GGTGGTTCTGTGAGCCCGCGGGGTTGGGGTTGGGGCCTGGCGGAGTCACCTAGTGCAG”, the binding signal is 12900 fluorescence intensity (a.u.).

Consider “GAGAGGAGGTGGTGGGAAGTGGCGGCTAGGGTTTGGGTGGCGGAGTCACCTAGTGCAG”, for which the binding signal was 11300 fluorescence intensity (a.u.). As to “GATCACATGGGCCACACTTTTTTTTAATTATTTTTTGTGTCGGAGTCACCTAGTGCAG”, the binding signal was 8040 fluorescence intensity (a.u.). The value for “CGTTTTCTTTTTTCTTCCTCGCTTTCTCTCTCTCTCTCTCCGGAGTCACCTAGTGCAG” was 11600 fluorescence intensity (a.u.); that for “TCTATTGGGGCGGGGTGTGGTAAGGAAATTACAGTTTGCACGGAGTCACCTAGTGCAG” was 17700 fluorescence intensity (a.u.). For “ACCCCATTTTTTTTGAAAATTCTCGAATTTTATTTTTTTTCGGAGTCACCTAGTGCAG”, the binding signal was 8750 fluorescence intensity (a.u.). For the sequence “CTACTATACGTCGATGGGGAGGGAGGGAGGGTGGCTGTAGCGGAGTCACCTAGTGCAG”, the binding signal is 26400 fluorescence intensity (a.u.). On to “CCAGTCAATTTCCCCACGTGCCATCTCGCTGCATCCGCCGCGGAGTCACCTAGTGCAG”, for which the binding signal was 10500 fluorescence intensity (a.u.).

Regarding “GCCCGCGCCGTCTACCAGGACGCCGACGTCTACCTCCTCGCGGAGTCACCTAGTGCAG”, the binding signal is 8470 fluorescence intensity (a.u.).

As to “GGCGAAGTACTTCTTGGTGTTGTTGCTGCCGCTGCCGGCGCGGAGTCACCTAGTGCAG”, the binding signal was 8120 fluorescence intensity (a.u.). In the case of “GGAGGAGGGGTGGGGTGTTGAGCCCTGGAGAAGCCACCGCCGGAGTCACCTAGTGCAG”, the binding signal is 21000 fluorescence intensity (a.u.). As for “CCACGACACCGCTTCCAGCCCACGCAACCCTCGAACAATGCGGAGTCACCTAGTGCAG”, the binding signal was 8170 fluorescence intensity (a.u.). With “GGAAAAAGAACAATCTGCGACCAACCTCTTTTTTCTATCCCGGAGTCACCTAGTGCAG”, the binding signal is 8980 fluorescence intensity (a.u.). For the sequence “TGTATGTGTGGTGTGTGTTCATGTGCATCCTGAATTTTACCGGAGTCACCTAGTGCAG”, the binding signal was 14200 fluorescence intensity (a.u.). Consider “TTGGTTCGGTTTTTTCTGCCCGCGTCGGTTTTTGTCTCACCGGAGTCACCTAGTGCAG”, for which the binding signal was 20100 fluorescence intensity (a.u.). Consider “GCACACGCTTCATGTTGACATTTTATCGAATCGTGTTCTGCGGAGTCACCTAGTGCAG”, for which the binding signal is 8350 fluorescence intensity (a.u.). The value for “GATCCGCTCGCCCCGCCGCGCCGCCGACCATCGCCATCGCCGGAGTCACCTAGTGCAG” was 8410 fluorescence intensity (a.u.); that for “GCTTTTCTTCCTCGACAAGGCCGCCTGCACCACCGTCTCCCGGAGTCACCTAGTGCAG” was 10500 fluorescence intensity (a.u.). “CACGTACGCCGCCGTGTCTCATCACGAGCTCGATCGTTTCCGGAGTCACCTAGTGCAG”: the binding signal is 8240 fluorescence intensity (a.u.). Consider “TTAGCACATGTTTGACCGTTCGTCTTATTCAAAAACTTTTCGGAGTCACCTAGTGCAG”, for which the binding signal is 12600 fluorescence intensity (a.u.).

Regarding “CGGTTTCGTTTGAGATTTTTTTTTGGTGGTTTTGATTTCGCGGAGTCACCTAGTGCAG”, the binding signal was 8640 fluorescence intensity (a.u.). As to “AATACTCCTCTACTCATATTAGTACAATATCACAAACTTACGGAGTCACCTAGTGCAG”, the binding signal was 8250 fluorescence intensity (a.u.). In the case of “CCGCCATCGCCGCCGCCATCCGTTGACCATGGCTTCAGCCCGGAGTCACCTAGTGCAG”, the binding signal is 18900 fluorescence intensity (a.u.). On to “TATCTTATCAGGTCTCGTCTTCTTTAATCCAACCCTTGTTCGGAGTCACCTAGTGCAG”, for which the binding signal was 8680 fluorescence intensity (a.u.).

For the sequence “CCCTAAATATTTGACACCGTTGACTTTTTTAAATATGTTTCGGAGTCACCTAGTGCAG”, the binding signal was 39600 fluorescence intensity (a.u.). In the case of “GCCGGCGCCGGTGGCGTGCGGTCGTGGGCGGGAGGTGGTGCGGAGTCACCTAGTGCAG”, the binding signal was 12300 fluorescence intensity (a.u.).

For the sequence “TTTTTTCTGTTTGTCCTCCATATATGTCAGCTCTAAAAATCGGAGTCACCTAGTGCAG”, the binding signal was 9300 fluorescence intensity (a.u.).

Source of the values: paper PMC7819943, “Rice protein-binding microarrays: a tool to detect cis-acting elements near promoter regions in rice”.
